From PubChem BioAssay come the findings set out here.

Calls of active or inactive are those of the source.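 How the source made its calls, unless noted: active means percent response above 42, roughly 3 SD of non-fluorescent test compounds; inactive means the rest.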

Assay [1] in a line: inhibitors of CD8+ T cell-vesicle binding, pilot screen, LFA-1/ICAM-1 modulator project, MLPCN validation set, flow cytometry (AID 2523;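 active means response below a set limit, under 55% cells CD8-positive and vesicle-bound, and CD8 cells' 90th-percentile brightness under 279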;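 on vesicle binding response: mean PE anti-B7-1 fluorescence of CD8+ cells relative to row control; 100% = QL9-loaded vesicles with DMSO vehicle in the same plate row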). The note with it: 2C mouse CD8+ T cells, at 7 µM, stronger effect = lower value; double positive events: measured here: CD8+/vesicle+ event percentage. (Flow cytometry measures light scatter and fluorescence of single cells or particles in a stream.)
For assay [2], the target named is Integrin beta-1 (Homo sapiens) + Integrin alpha-4 (Homo sapiens) (UniProt P13612+P05556). The experiment in a line: inhibition of HUTS-21 binding to VLA-4, pilot screen, VLA-4 allosteric modulator project, U937 cells, HUTS-21 mAb, flow cytometry, validation set (AID 2674;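 active means inhibition above 50%, about 3 SD of the validation set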;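 further: antibody binding induced by the VLA-4 ligand LDV present at three times its Kd; 0% = LDV ligand with antibody and no compound and 100% = antibody without LDV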). The note with it: HUTS-21 LIBS mAb binding, at 6.7 µM, stronger effect = higher value, binding induced by LDV ligand.

Assay [3] is described as follows: superoxide lowering in aged yeast cells, pilot screen, validation compound set (AID 2706;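 active means superoxide response below 65% of plate, a cut near 3 SD across the whole screen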;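 further: yeast exposed to compound for one week at 30 degrees C before staining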;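 on superoxide response (% of plate): 100% = mean of all compound wells on the same plate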). The following applies: S. cerevisiae aging, superoxide DHE fluorescence; at 10 µM, stronger effect = lower value.
The target in assay [4] is Beta-adrenergic receptor kinase 1 (Homo sapiens) (UniProt P25098). The experiment in a line: GRK2 binders displacing RNA aptamer, biochemical, validation, human GRK2, bead flow cytometry (AID 488806;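 active means aptamer binding inhibition above 30%, about 3 SD of noise from non-fluorescent compounds; inactive means inhibition at or below 30%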). The following applies: bead-bound GRK2, FAM-aptamer displacement, at 10 µM, stronger effect = higher value.
For assay [5], the target named is Beta-2 adrenergic receptor (Homo sapiens) (UniProt P07550). The experiment in a line: beta2AR agonists driving receptor internalization, pilot screen, cell-based, FAP fluorogen, flow cytometry, validation set (AID 504459).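 Further: agonist-driven loss of surface beta2AR via internalization measured by FAP dye flow cytometry.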 The note with it: Am2.2-beta2AR cells, FAP surface receptor flow cytometry; at 10 µM; stronger effect = higher value.
Assay [6] deals with AP-2 complex subunit beta (Homo sapiens) (UniProt P63010). The experiment in a line: inhibitors of arrestin peptide binding to AP2, pilot screen, biochemical, validation set, GST-AP2 beads, flow cytometry (AID 504541;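 active means inhibition above 54%, about 3 SD of non-fluorescent compounds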;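 further: AP2 carries R879A mutation and is captured from E. coli lysate; bead-bound FITC arrestin peptide fluorescence measuring arrestin peptide binding to AP2; 0% = DMSO wells and 100% = excess unlabeled arrestin peptide control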). The following applies: FITC arrestin peptide, at 10 µM, stronger effect = higher value, AP2 beta2 appendage fragment, R879A mutant.
The nature of assay [7]: yeast V-ATPase proton transport modulators, S. cerevisiae, pHLuorin, HTS validation (AID 504600; in the data active means response above about 15%;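 further: plate controls were DMSO for no effect and reference compound for full effect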). The note with it: S. cerevisiae pHLuorin cytosolic pH, at 10 µM, stronger effect = higher value.
The subject of assay [8] is anti-desmoglein-3 scFv antibody binding to human DSG3. The experiment in a line: inhibitors of anti-DSG3 scFv binding to DSG3, pilot screen, biochemical, validation compound set, bead-based, flow cytometry (AID 588368;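 active means binding below the plate cutoff, the plate median minus 3 SD, with a reading above zero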;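 further: signal is the median channel fluorescence of bead-bound GFP antibody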). The note with it: Protein G beads, DSG3-Fc, scFv-GFP binding, at 10 µM, stronger effect = lower value.
A short description of assay [9]: inhibitors of fungal efflux pumps CDR1, CDR2, MDR1, pilot screen, validation compound set, multiplex, phenotypic (AID 588506;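 active means efflux inhibition above 0.42, the validation set average plus 4 SD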;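 further: Nile Red retained in cells so higher fluorescence means more efflux inhibition; 0 = negative control wells and 1 = enniatin B 25 µM full block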). The following applies: S. cerevisiae pump-expressing triplex, Nile Red efflux flow cytometry; at 10 µM; stronger effect = higher value; the pumps come from Candida albicans.
In assay [10] the target is ATP-binding cassette sub-family B member 6 (Homo sapiens) (UniProt Q9NP58). The experiment in a line: ABCB6 transporter inhibitors, pilot screen, K562-ABCB6 cells, flow cytometry, validation set (AID 588550;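 active means inhibition above the screen-wide mean plus 3 SD, about 51%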;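 further: 0% = DMSO wells and 100% = benzethonium chloride 70 µM positive control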). The note with it: K562-ABCB6 porphyrin accumulation, 1 h, at 10 µM, stronger effect = higher value.
Assay [11] in a line: promoters of myeloid differentiation in arrested cells, primary screen, cell-based, GFP/MAC1 double positive, flow cytometry, validation set (AID 588685;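 active means differentiation response of at least 50%, scaled between solvent and reference control, from cells with both markers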;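 further: compound exposure lasts four days before antibody staining and flow analysis; 0% = DMSO wells and 100% = 5 µM fulvestrant positive control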). The following applies: ER-HoxA9 marrow cells, stronger effect = higher value, normalized: vehicle 0, fulvestrant 100.

ATP-binding cassette sub-family B member 6 (Homo sapiens), sequence (Q9NP58 whole entry, looked up): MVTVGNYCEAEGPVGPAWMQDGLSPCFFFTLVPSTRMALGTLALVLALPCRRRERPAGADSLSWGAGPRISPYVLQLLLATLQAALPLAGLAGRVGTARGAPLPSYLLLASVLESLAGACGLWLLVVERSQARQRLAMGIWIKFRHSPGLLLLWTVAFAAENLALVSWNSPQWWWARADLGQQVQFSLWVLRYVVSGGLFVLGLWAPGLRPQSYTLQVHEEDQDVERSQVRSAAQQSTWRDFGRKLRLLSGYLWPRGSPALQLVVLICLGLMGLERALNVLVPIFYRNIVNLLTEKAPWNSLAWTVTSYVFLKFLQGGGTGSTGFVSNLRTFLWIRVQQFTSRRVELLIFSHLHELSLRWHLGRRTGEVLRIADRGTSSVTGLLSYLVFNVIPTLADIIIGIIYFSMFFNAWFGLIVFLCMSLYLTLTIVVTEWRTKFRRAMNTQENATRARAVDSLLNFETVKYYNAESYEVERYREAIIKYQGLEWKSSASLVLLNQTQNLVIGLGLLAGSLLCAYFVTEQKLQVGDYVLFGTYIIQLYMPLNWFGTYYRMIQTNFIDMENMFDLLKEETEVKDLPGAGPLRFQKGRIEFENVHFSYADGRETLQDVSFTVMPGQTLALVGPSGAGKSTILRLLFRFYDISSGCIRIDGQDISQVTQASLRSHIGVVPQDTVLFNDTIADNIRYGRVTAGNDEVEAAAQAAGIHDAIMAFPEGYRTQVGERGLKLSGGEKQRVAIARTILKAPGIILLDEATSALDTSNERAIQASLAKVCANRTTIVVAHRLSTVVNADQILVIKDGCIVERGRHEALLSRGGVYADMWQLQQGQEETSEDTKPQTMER
AP-2 complex subunit beta (Homo sapiens), sequence (P63010 whole entry, looked up, the tested form may be a part, one chain of several): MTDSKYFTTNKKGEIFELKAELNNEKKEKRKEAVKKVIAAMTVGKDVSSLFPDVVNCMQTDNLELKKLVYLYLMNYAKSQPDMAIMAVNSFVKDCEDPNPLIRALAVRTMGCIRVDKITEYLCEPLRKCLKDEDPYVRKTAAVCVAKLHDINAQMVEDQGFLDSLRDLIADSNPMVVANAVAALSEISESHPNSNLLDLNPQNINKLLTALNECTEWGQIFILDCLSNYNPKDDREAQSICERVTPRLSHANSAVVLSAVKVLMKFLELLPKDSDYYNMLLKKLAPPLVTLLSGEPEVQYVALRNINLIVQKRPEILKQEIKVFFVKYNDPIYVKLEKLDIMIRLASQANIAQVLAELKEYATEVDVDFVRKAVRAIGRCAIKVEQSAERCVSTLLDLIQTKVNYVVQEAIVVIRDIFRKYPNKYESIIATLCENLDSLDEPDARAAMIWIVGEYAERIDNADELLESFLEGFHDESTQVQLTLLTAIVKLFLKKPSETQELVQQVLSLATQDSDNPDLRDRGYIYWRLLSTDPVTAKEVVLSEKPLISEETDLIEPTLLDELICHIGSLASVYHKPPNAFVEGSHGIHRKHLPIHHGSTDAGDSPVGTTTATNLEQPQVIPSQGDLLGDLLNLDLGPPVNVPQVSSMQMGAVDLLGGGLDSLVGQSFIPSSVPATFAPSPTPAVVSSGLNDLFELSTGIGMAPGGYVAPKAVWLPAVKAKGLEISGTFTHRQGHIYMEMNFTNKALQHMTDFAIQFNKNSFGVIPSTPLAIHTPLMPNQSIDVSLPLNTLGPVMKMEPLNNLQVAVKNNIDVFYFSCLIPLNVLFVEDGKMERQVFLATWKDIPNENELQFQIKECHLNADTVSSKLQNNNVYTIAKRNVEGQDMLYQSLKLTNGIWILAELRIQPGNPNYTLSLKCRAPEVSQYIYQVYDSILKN
Beta-2 adrenergic receptor (Homo sapiens), sequence (P07550 whole entry, looked up): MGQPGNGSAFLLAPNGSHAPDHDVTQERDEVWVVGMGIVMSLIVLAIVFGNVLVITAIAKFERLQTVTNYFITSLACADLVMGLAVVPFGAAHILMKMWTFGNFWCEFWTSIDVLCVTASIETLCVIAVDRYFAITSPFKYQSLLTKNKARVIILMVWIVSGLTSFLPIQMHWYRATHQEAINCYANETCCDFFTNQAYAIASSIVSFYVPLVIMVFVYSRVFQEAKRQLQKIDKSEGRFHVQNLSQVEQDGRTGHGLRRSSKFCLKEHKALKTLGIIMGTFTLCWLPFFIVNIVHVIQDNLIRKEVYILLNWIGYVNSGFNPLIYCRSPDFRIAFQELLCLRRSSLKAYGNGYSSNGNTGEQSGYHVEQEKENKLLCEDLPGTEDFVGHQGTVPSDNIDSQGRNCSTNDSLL
Integrin beta-1 (Homo sapiens) + Integrin alpha-4 (Homo sapiens), sequence (P05556 whole entry, looked up): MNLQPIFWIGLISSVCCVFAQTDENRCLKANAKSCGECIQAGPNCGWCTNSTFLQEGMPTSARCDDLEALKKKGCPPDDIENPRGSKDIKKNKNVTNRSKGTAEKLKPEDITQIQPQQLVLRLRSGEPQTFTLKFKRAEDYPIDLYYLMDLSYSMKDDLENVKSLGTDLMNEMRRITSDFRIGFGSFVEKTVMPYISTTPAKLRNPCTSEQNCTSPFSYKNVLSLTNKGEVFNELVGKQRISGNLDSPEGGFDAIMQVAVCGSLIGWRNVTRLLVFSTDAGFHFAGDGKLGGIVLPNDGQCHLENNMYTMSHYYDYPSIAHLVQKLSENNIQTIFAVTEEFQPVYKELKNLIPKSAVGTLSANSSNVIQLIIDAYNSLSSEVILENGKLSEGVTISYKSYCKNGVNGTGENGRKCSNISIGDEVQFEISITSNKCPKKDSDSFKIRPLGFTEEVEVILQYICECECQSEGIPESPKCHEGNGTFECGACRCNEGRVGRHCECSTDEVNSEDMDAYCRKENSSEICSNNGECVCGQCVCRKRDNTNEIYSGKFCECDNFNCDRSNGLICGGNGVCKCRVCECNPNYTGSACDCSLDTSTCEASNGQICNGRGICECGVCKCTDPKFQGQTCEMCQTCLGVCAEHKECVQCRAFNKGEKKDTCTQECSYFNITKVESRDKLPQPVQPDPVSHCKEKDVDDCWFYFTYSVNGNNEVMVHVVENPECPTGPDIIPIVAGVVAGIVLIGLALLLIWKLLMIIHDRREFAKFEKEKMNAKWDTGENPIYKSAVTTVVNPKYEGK
Integrin beta-1 (Homo sapiens) + Integrin alpha-4 (Homo sapiens), sequence (P13612 whole entry, looked up): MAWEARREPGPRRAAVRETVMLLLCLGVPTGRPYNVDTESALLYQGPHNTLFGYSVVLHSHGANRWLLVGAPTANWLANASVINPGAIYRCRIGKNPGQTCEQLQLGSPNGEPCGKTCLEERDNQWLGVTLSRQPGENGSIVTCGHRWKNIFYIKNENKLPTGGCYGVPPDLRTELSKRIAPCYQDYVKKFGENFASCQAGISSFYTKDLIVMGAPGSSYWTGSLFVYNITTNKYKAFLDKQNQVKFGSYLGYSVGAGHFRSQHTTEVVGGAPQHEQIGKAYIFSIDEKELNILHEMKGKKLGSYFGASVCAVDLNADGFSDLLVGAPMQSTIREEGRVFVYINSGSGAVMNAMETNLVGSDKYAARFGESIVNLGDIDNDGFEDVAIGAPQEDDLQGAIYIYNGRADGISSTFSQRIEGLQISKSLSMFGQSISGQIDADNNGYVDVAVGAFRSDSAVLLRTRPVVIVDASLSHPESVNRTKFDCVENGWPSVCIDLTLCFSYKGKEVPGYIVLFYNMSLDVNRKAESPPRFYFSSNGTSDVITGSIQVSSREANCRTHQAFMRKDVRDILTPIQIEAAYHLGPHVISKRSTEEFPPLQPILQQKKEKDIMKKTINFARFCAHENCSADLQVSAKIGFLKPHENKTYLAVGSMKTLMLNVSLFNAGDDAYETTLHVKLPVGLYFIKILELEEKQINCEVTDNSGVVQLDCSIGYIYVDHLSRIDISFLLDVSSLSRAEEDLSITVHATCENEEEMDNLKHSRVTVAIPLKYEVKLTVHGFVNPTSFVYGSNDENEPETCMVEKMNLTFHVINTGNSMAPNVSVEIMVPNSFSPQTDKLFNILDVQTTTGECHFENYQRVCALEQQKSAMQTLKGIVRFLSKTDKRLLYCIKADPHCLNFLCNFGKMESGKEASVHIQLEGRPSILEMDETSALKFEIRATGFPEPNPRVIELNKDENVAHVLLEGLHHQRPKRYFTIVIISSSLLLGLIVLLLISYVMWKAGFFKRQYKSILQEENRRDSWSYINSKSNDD
Beta-adrenergic receptor kinase 1 (Homo sapiens), sequence (P25098 whole entry, looked up): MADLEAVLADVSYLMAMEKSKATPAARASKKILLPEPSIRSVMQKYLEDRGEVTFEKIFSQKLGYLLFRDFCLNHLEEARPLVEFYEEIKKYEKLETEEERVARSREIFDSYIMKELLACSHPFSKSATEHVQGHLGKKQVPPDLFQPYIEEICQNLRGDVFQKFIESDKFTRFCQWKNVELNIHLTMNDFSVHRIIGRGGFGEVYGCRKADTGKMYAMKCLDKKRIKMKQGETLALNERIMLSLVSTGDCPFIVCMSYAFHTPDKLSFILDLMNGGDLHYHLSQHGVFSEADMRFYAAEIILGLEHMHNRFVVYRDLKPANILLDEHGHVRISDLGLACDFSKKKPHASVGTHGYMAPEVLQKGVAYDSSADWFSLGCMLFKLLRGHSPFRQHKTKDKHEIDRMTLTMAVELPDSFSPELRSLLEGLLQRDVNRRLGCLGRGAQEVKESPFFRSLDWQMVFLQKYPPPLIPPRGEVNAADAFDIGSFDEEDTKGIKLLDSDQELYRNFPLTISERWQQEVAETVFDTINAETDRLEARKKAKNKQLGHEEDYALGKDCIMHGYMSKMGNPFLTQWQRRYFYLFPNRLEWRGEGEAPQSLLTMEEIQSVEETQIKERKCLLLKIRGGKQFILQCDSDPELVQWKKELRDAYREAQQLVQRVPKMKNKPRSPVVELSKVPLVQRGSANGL

The compound `O=C(O)C1Sc2[nH]c(=O)sc2C2c3ccc(O)cc3OC(=O)C12` (stereo unspecified) yielded a double positive events in [1] of 62.6%. Besides, in [1], the vesicle binding response was 157% (inactive). The inhibition is -11.8% (inactive) in assay [2], -0.44% (inactive) in assay [6] and -131% (inactive) in [10]. The superoxide response (% of plate) in [3] was 107% (inactive). For the same compound, in assay [4], the aptamer binding inhibition is 1% (inactive). For the same compound, the response in [5] was -11.1% (inactive); in [7], 5.3% (inactive). Besides, the binding (% of control) in assay [8] was 95.7% (inactive). Moreover, the efflux inhibition (fraction of control) in assay [9] is -0.1 (inactive). Further, the differentiation response in assay [11] was -3.11% (inactive).

In the case of `Cc1ccc2c(c1)c1c(n2C)C(=O)CCC1`, the double positive events in [1] came to 57.6%. Also, in [1], the vesicle binding response was 126% (inactive). Also, the values for the inhibition in [2], in [6] and in [10] were -7.79% (inactive), -3.89% (inactive) and 0% (inactive), respectively. Moreover, the superoxide response (% of plate) in assay [3] is 86.4% (inactive). The aptamer binding inhibition in assay [4] was 2% (inactive). Also, the response was 6.59% (inactive) in assay [5] and -3.07% (inactive) in [7]. In addition, the binding (% of control) in assay [8] was 97.9% (inactive). Also, the efflux inhibition (fraction of control) in assay [9] is 0.41 (inactive). In [11], the differentiation response is -8.96% (inactive).

Regarding `C[C@H](NC(=O)OC(C)(C)C)C(=O)NCC1CCC(C(=O)O)CC1` (stereo partly specified), in [1], the double positive events stood at 58%. For the same compound, the vesicle binding response in assay [1] was 166% (inactive). The inhibition was 5.03% (inactive) in assay [2], -1.54% (inactive) in [6] and 6% (inactive) in assay [10]. In assay [3], the superoxide response (% of plate) was 95.3% (inactive). Also, the aptamer binding inhibition in assay [4] is 6% (inactive). For the same compound, the response in assay [5] was -13.5% (inactive); in assay [7], 1.21% (inactive). Besides, the binding (% of control) in assay [8] is 99.5% (inactive). In addition, the efflux inhibition (fraction of control) in assay [9] was -0.06 (inactive). For the same compound, the differentiation response in assay [11] was 0.8% (inactive).

In [1], `O=C(Oc1cccccc1=O)c1ccccc1` returned a double positive events of 63.4%. Further, the vesicle binding response in [1] is 281% (inactive). Besides, the results for the inhibition in assay [2], in assay [6] and in [10] were 21% (inactive), 1.79% (inactive) and 2% (inactive), respectively. Moreover, the superoxide response (% of plate) in assay [3] is 105% (inactive). Further, the aptamer binding inhibition in assay [4] was 6% (inactive). The figures for the response in [5] and in assay [7] were -20.4% (inactive) and -32.2% (inactive), respectively. In assay [8], the binding (% of control) was 102% (inactive). For the same compound, the efflux inhibition (fraction of control) in assay [9] was 0 (inactive). Besides, the differentiation response in [11] is 5.85% (inactive).

`CC(=O)CCc1oc2ccccc2c1-c1ccccc1` returned a double positive events in [1] of 62.1%. Moreover, the vesicle binding response in assay [1] was 172% (inactive). Also, the results for the inhibition in assay [2], in [6] and in assay [10] were 0.59% (inactive), -8% (inactive) and 7% (inactive), respectively. Moreover, in assay [3], the compound was called inactive. In assay [4], the aptamer binding inhibition was -3% (inactive). The figures for the response in assay [5] and in assay [7] were -37.7% (inactive) and -1.06% (inactive), respectively. The binding (% of control) in assay [8] was 108% (inactive). Further, the efflux inhibition (fraction of control) in [9] is 0.12 (inactive). For the same compound, the differentiation response in assay [11] is -1.05% (inactive).

Turning to `O=C(c1cc2cc(Br)ccc2o1)N1CCCCC1`, in [1], the double positive events was determined as 63.8%. Besides, in assay [1], the vesicle binding response is 320% (inactive). The inhibition in assay [2] was 10.5% (inactive); in assay [6], -1.81% (inactive); in assay [10], 6% (inactive). For the same compound, the superoxide response (% of plate) in assay [3] was 86.2% (inactive). In addition, the aptamer binding inhibition in [4] is -4% (inactive). The response in assay [5] was -13.7% (inactive); in [7], -0.39% (inactive). Further, the binding (% of control) in assay [8] is 73.3% (active). In assay [9], the efflux inhibition (fraction of control) is 0.05 (inactive). In addition, in [11], the differentiation response was 4% (inactive).

With `COC(=O)c1cc(C(=O)NCCC(C)C)cc([N+](=O)[O-])c1`, the double positive events in [1] came to 57.8%. Further, the vesicle binding response in [1] was 229% (inactive). For the same compound, the inhibition was 2.3% (inactive) in assay [2], -12% (inactive) in [6] and 3% (inactive) in assay [10]. In [3], the superoxide response (% of plate) was 112% (inactive). In addition, the aptamer binding inhibition in [4] was 4% (inactive). Further, the response in assay [5] is 7.63% (inactive); in assay [7], 2.1% (inactive). The binding (% of control) in [8] is 94.5% (inactive). Moreover, the efflux inhibition (fraction of control) in assay [9] is -0.13 (inactive). The differentiation response in assay [11] was -15.2% (inactive).

In turn, `CCn1cc(C(=O)O)c(=O)c2cc(F)c(N3CCNCC3)cc21` registered a double positive events in [1] of 70.1%. For the same compound, in [1], the vesicle binding response was 276% (inactive). The inhibition in assay [2] is 14.2% (inactive); in [6], 5.87% (inactive); in [10], 2% (inactive). In assay [3], the superoxide response (% of plate) was 104% (inactive). Besides, the aptamer binding inhibition in assay [4] was 2% (inactive). The response is 29.6% (inactive) in assay [5] and 7.15% (inactive) in [7]. Further, the binding (% of control) in assay [8] is 98% (inactive). Besides, the efflux inhibition (fraction of control) in assay [9] was 0 (inactive). Further, in assay [11], the differentiation response was 10.8% (inactive).

In [1], `C[C@H]1O[C@H]1P(=O)(O)O` came in with a double positive events of 66.2%. The vesicle binding response in [1] was 197% (inactive). Besides, the figures for the inhibition in [2], in [6] and in assay [10] were 15.1% (inactive), 6.72% (inactive) and 9% (inactive), respectively. In addition, the superoxide response (% of plate) in [3] is 95.9% (inactive). For the same compound, in assay [4], the aptamer binding inhibition is 5% (inactive). For the same compound, the response is -11.7% (inactive) in assay [5] and 17.1% (active) in assay [7]. Besides, in assay [8], the binding (% of control) is 103% (inactive). Besides, the efflux inhibition (fraction of control) in assay [9] is -0.09 (inactive). For the same compound, the differentiation response in assay [11] was 12.8% (inactive).

As to `CCn1c2ccccc2c2cc(CC(N)=O)ccc21`, in assay [1], the double positive events turned out to be 60.8%. Further, in [1], the vesicle binding response was 153% (inactive). The inhibition in [2] is 20.2% (inactive); in [6], 1.51% (inactive); in [10] it was 5% (inactive). For the same compound, the superoxide response (% of plate) in assay [3] was 92.7% (inactive). In addition, in assay [4], the aptamer binding inhibition is -1% (inactive). Besides, the response is -19.5% (inactive) in [5] and -10.1% (inactive) in assay [7]. Moreover, in [8], the binding (% of control) is 103% (inactive). Besides, the efflux inhibition (fraction of control) in assay [9] was 0.04 (inactive). Further, the differentiation response in assay [11] was -0.06% (inactive).

For the compound `O=C(Cc1ccc(Br)cc1)c1ccc(O)cc1O`, in assay [1], the double positive events came out at 58.3%. In addition, the vesicle binding response in assay [1] is 228% (inactive). Moreover, the values for the inhibition in assay [2], in assay [6] and in [10] were -23.6% (inactive), -2.59% (inactive) and 2% (inactive), respectively. In assay [3], the superoxide response (% of plate) was 97.7% (inactive). The aptamer binding inhibition in [4] was -1% (inactive). Besides, the values for the response in [5] and in assay [7] were -3.21% (inactive) and 1.13% (inactive), respectively. In [8], the binding (% of control) is 105% (inactive). In addition, in assay [9], the efflux inhibition (fraction of control) was 0.09 (inactive). Also, the differentiation response in [11] is 12.3% (inactive).

In assay [1], `CC(=O)N1CC23C=CC(CC2CC12CCCCCC2)O3` (stereo unspecified) registered a double positive events of 61.4%. In addition, the vesicle binding response in assay [1] is 200% (inactive). Moreover, the inhibition in [2] was 3.99% (inactive); in assay [6], -0.87% (inactive); in assay [10], 0% (inactive). Moreover, in assay [3], the superoxide response (% of plate) is 102% (inactive). Moreover, in assay [4], the aptamer binding inhibition is 8% (inactive). The values for the response in assay [5] and in [7] were -21.9% (inactive) and -29.7% (inactive), respectively. Moreover, the binding (% of control) in assay [8] was 104% (inactive). Also, the efflux inhibition (fraction of control) in assay [9] is -0.09 (inactive). The differentiation response in assay [11] was 0% (inactive).

`CCn1c(O)c(/C=C2\C=Nc3ccccc32)sc1=O` yielded a double positive events in assay [1] of 63.1%. For the same compound, the vesicle binding response in assay [1] is 97.1% (inactive). Further, the inhibition in assay [2] is -0.31% (inactive); in [6], -17.2% (inactive); in assay [10], 4% (inactive). Also, the superoxide response (% of plate) in [3] was 108% (inactive). Further, the aptamer binding inhibition in assay [4] was 1% (inactive). Also, the response in [5] is -3.25% (inactive); in assay [7], 0.06% (inactive). The binding (% of control) in assay [8] is 97.5% (inactive). Also, the efflux inhibition (fraction of control) in [9] is -0.44 (inactive). Further, the differentiation response in assay [11] was -5.68% (inactive).

As a reminder, the inhibition is the relative decrease from the control value, in per cent.
